Data: the supplement of paper PMC11732987, “Enantioselective OTUD7B fragment discovery through chemoproteomics screening and high-throughput optimisation” (Communications Chemistry, 2025)
Values without a mark were called inactive.

Key:
Experiment in all cases: log2 ratio of Biotin-Ahx-Ub-VS probe labelling (fragment/DMSO); higher = less target engagement (more negative = stronger competition), active = hit call of the paper (q ≤ 0.05, log2 ratio ≤ -1)
Settings in all cases: compound concentration: 200 uM; treatment time: 3 h
USP42 = target: T1, USP42 (UniProt Q9H9J4)
T1 sequence (whole entry): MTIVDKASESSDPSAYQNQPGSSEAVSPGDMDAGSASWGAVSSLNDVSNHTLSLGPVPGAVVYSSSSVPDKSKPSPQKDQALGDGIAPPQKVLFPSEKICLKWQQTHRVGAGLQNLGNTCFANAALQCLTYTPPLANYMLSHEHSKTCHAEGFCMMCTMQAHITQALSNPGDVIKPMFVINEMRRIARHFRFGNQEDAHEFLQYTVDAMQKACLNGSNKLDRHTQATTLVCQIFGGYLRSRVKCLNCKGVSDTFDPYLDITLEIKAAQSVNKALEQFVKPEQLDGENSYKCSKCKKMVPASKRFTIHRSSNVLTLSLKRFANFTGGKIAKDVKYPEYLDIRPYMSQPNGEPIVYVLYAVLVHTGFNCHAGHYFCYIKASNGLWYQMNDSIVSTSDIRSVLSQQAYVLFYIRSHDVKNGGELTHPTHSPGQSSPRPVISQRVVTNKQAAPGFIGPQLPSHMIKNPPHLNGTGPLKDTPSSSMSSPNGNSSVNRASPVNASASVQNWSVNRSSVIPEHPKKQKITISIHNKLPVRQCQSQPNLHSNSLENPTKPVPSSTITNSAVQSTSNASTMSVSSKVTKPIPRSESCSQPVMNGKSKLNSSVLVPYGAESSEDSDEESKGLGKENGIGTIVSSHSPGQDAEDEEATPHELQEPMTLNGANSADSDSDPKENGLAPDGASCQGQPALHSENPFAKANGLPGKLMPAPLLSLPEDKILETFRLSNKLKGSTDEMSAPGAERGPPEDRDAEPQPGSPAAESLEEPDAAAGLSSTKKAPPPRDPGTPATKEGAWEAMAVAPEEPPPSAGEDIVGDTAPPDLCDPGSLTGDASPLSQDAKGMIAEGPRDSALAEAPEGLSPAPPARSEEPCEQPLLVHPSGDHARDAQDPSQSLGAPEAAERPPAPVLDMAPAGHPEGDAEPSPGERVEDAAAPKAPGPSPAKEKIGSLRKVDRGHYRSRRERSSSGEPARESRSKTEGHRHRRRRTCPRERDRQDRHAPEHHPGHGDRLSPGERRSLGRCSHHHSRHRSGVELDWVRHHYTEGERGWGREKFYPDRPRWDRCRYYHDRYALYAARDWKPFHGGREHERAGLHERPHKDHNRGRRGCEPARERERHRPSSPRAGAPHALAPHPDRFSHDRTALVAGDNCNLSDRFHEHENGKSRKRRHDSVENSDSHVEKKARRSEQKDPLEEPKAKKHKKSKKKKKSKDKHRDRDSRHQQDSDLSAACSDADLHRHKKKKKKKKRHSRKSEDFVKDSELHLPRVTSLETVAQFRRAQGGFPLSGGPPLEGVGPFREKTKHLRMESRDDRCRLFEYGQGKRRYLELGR
Procedure, shortened: (§1)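 Labelled DUBs from HEK293T lysate were NeutrAvidin-enriched, digested with LysC and trypsin, and run by diaPASEF LC-MS/MS. Before that, each 495 µg sample in Tris/CHAPS/IGEPAL buffer with protease inhibitors was treated in triplicate with fragment at 200 µM or vehicle for 3 h, then with Biotin-Ahx-Ub-VS at 0.5 µM final for 1 h. Values are average log2 ratios of fragment over vehicle by unpaired t-test, based on global-median-normalised Spectronaut label-free quantities from proteins with ≥2 unique peptides.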

USP46 = USP46 (UniProt P62068)
Procedure, shortened: as §1

USP47 = target: T2, USP47 (UniProt Q96K76)
T2 sequence (whole entry): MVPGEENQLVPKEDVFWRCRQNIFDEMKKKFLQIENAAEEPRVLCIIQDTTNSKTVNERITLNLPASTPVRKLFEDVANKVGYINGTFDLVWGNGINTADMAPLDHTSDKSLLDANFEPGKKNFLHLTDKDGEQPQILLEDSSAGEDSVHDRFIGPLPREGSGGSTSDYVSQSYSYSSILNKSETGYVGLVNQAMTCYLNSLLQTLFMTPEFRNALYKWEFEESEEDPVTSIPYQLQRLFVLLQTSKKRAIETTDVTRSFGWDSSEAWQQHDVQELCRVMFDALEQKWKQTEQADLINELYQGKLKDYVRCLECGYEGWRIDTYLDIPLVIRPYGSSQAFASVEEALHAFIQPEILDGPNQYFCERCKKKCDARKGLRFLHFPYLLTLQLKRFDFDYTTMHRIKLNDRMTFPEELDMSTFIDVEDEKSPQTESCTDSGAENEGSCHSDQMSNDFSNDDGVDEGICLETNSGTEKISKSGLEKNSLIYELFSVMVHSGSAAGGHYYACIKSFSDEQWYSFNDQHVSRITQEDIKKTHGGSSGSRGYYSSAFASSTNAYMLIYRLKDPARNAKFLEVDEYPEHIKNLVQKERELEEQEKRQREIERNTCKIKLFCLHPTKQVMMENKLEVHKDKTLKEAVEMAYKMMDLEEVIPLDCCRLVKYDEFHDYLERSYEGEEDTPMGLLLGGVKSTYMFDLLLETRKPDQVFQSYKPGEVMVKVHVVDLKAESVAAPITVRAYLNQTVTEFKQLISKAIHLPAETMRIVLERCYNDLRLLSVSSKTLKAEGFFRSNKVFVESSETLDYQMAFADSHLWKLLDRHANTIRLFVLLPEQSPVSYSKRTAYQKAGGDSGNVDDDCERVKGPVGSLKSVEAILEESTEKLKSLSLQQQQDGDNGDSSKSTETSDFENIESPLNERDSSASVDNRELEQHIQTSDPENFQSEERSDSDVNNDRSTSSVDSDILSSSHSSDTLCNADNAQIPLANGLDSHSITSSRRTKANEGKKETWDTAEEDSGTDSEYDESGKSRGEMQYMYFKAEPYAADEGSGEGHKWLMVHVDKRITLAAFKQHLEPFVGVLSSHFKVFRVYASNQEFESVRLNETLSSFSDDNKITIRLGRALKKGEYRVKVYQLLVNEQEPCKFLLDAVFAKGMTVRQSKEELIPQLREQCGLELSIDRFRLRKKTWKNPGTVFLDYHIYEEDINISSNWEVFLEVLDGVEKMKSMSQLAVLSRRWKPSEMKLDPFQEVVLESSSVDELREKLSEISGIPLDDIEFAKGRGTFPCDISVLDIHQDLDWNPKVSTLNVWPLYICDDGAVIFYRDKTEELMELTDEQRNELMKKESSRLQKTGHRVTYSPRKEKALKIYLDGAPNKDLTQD
Procedure, shortened: as §1

USP48 = target: T3, USP48 (UniProt Q86UV5)
T3 sequence (whole entry): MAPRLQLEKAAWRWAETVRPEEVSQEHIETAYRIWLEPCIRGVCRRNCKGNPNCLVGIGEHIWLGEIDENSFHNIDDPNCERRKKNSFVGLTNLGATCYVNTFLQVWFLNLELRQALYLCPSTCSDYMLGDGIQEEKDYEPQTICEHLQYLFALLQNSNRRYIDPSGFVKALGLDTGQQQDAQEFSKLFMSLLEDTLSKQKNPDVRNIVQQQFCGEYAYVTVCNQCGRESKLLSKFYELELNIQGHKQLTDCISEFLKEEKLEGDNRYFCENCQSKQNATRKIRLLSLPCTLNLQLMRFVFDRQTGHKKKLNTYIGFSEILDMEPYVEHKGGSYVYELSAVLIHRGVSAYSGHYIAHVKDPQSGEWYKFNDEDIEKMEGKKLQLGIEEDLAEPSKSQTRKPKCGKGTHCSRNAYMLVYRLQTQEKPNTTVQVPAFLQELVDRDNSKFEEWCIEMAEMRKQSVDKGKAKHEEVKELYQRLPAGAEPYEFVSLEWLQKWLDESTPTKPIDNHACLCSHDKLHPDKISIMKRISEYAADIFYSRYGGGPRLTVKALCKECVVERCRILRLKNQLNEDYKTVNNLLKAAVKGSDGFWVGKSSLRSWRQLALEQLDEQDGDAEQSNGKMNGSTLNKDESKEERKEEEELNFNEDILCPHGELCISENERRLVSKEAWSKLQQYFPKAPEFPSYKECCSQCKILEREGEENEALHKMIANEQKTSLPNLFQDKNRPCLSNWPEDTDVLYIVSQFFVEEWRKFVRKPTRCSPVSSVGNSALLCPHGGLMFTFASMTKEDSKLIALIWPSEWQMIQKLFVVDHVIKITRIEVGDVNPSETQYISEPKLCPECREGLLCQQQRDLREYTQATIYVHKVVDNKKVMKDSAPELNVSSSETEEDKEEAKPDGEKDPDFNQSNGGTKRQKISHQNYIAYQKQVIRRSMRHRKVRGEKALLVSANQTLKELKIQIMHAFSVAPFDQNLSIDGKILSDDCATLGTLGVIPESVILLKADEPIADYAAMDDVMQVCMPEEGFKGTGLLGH
Procedure, shortened: as §1

USP5 = target: T4, USP5 (UniProt P45974)
T4 sequence (whole entry): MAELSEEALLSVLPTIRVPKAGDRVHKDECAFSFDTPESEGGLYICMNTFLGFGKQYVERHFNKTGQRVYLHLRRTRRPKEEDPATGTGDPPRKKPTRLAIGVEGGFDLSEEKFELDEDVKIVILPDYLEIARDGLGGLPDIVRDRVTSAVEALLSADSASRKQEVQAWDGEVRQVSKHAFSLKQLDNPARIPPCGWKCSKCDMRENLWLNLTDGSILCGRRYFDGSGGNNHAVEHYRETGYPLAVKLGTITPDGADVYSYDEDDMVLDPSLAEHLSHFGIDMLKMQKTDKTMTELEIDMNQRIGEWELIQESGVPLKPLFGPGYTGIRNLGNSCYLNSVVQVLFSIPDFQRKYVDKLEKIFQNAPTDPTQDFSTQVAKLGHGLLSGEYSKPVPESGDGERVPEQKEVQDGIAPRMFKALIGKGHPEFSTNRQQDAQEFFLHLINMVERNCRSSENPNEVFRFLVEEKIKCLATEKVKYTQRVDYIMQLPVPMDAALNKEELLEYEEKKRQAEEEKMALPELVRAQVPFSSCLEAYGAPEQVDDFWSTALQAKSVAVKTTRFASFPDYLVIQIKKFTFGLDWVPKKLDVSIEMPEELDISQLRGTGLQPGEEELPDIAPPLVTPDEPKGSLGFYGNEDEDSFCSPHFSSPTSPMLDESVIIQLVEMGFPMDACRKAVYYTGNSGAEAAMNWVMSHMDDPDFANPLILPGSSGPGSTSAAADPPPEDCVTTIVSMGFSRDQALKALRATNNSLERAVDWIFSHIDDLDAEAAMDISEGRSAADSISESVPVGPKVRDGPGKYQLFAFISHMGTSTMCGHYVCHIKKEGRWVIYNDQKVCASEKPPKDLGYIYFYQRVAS
Procedure, shortened: as §1

USP54 = USP54 (UniProt Q70EL1)
Procedure, shortened: as §1

USP7 = USP7 (UniProt Q93009)
Procedure, shortened: as §1

USP8 = target: T5, USP8 (UniProt P40818)
T5 sequence (whole entry): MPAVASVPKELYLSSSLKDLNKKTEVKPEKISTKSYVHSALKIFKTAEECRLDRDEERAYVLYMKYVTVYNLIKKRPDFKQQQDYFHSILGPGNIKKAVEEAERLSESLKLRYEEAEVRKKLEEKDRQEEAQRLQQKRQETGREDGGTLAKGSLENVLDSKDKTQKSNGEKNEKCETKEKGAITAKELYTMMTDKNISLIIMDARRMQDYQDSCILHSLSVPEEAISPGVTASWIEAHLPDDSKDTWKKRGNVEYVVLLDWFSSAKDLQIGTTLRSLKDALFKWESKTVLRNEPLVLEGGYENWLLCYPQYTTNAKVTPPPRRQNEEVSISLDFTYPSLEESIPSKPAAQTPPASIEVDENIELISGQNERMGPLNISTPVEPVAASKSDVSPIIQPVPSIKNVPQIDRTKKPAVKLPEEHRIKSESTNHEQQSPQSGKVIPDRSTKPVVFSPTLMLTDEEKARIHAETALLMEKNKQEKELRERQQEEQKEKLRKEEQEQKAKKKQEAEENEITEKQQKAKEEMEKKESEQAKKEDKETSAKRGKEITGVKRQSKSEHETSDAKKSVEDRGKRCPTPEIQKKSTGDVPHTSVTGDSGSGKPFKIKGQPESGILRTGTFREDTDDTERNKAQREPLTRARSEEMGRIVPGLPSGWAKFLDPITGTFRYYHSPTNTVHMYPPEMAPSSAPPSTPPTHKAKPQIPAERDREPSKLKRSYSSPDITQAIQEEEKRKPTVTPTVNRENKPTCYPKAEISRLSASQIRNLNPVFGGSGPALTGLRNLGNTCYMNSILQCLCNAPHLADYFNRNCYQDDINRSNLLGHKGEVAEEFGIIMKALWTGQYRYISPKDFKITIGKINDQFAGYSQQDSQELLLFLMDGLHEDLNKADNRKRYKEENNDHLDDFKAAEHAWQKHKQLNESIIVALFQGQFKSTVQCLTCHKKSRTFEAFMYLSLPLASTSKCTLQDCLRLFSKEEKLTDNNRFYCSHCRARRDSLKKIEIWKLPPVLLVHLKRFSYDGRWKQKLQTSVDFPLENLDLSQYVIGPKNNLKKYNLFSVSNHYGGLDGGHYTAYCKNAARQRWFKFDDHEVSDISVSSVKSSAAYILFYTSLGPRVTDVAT
Procedure, shortened: as §1

USP9X = USP9X (UniProt Q93008)
Procedure, shortened: as §1

UniProt O00487 = target: UniProt O00487
Procedure, shortened: as §1

Chain of UniProt O00487 (O00487 whole entry): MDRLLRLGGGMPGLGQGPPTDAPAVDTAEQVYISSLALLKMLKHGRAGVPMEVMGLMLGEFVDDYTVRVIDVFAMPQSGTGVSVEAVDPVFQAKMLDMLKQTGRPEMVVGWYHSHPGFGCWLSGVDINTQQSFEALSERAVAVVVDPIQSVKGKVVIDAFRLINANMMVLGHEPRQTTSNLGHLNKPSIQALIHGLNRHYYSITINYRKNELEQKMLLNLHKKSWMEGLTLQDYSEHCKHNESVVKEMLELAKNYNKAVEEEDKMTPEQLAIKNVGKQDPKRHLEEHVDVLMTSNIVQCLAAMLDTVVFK
Chain of USP9X (Q93008 whole entry): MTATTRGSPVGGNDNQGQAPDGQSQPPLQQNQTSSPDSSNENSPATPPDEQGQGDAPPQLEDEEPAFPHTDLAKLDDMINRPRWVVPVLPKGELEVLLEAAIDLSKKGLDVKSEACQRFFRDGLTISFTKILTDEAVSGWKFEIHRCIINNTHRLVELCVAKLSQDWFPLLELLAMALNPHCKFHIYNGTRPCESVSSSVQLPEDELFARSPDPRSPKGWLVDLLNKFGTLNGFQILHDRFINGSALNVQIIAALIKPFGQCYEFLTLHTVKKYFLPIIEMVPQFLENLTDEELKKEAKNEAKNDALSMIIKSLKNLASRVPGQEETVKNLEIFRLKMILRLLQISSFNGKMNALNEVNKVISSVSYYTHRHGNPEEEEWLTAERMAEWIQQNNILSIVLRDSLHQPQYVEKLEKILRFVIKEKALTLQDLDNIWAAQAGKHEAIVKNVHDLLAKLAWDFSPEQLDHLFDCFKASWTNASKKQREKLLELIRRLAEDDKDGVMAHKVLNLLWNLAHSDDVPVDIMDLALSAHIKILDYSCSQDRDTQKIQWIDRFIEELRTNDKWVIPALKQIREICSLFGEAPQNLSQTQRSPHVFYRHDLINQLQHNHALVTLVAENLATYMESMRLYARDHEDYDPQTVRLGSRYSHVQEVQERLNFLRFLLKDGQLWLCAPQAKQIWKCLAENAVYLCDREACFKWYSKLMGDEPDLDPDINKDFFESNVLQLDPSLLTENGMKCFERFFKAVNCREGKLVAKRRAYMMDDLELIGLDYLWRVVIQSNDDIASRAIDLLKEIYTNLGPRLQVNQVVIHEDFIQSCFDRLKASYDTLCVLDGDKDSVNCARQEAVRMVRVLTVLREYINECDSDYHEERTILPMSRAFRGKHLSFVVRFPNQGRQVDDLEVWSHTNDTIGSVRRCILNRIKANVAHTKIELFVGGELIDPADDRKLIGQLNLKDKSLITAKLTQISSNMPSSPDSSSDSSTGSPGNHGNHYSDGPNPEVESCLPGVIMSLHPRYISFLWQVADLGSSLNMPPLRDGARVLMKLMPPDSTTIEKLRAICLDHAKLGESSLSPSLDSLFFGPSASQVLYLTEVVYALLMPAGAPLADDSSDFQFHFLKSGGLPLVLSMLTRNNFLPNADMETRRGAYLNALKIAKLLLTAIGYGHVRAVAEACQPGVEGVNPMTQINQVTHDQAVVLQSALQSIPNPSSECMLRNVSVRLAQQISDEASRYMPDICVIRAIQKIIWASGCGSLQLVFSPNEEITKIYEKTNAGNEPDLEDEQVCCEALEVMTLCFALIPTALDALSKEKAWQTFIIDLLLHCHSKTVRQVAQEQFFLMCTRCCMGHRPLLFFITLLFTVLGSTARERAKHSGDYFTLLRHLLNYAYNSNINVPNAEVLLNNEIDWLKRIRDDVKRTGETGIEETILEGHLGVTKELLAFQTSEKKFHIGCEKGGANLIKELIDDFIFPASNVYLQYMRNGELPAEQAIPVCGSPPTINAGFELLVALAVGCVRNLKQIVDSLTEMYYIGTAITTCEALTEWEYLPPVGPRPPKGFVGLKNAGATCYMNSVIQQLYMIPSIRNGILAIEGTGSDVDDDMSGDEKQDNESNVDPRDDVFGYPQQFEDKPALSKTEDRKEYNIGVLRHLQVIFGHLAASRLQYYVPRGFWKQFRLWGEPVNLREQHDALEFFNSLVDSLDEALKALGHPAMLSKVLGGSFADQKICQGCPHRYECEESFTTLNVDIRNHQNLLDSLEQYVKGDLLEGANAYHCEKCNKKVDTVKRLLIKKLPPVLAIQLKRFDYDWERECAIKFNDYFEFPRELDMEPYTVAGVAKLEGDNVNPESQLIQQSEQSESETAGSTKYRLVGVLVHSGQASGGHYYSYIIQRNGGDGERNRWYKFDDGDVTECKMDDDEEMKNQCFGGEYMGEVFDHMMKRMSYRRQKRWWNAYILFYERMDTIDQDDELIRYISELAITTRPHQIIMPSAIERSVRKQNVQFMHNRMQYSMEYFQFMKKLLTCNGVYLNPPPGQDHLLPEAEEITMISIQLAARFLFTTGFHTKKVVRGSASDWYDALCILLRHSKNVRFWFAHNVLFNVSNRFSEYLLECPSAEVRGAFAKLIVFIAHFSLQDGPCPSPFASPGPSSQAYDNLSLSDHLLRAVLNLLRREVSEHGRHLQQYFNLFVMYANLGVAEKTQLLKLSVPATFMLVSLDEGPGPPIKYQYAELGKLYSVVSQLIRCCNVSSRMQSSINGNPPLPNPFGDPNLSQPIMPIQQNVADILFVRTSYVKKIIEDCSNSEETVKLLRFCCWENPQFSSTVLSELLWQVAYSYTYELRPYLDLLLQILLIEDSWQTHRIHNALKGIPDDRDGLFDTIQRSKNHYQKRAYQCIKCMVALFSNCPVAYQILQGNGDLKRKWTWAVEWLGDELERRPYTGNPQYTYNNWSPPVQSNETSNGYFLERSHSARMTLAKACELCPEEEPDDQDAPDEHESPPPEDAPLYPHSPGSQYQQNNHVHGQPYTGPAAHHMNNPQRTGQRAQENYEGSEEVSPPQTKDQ
Chain of USP54 (Q70EL1 whole entry): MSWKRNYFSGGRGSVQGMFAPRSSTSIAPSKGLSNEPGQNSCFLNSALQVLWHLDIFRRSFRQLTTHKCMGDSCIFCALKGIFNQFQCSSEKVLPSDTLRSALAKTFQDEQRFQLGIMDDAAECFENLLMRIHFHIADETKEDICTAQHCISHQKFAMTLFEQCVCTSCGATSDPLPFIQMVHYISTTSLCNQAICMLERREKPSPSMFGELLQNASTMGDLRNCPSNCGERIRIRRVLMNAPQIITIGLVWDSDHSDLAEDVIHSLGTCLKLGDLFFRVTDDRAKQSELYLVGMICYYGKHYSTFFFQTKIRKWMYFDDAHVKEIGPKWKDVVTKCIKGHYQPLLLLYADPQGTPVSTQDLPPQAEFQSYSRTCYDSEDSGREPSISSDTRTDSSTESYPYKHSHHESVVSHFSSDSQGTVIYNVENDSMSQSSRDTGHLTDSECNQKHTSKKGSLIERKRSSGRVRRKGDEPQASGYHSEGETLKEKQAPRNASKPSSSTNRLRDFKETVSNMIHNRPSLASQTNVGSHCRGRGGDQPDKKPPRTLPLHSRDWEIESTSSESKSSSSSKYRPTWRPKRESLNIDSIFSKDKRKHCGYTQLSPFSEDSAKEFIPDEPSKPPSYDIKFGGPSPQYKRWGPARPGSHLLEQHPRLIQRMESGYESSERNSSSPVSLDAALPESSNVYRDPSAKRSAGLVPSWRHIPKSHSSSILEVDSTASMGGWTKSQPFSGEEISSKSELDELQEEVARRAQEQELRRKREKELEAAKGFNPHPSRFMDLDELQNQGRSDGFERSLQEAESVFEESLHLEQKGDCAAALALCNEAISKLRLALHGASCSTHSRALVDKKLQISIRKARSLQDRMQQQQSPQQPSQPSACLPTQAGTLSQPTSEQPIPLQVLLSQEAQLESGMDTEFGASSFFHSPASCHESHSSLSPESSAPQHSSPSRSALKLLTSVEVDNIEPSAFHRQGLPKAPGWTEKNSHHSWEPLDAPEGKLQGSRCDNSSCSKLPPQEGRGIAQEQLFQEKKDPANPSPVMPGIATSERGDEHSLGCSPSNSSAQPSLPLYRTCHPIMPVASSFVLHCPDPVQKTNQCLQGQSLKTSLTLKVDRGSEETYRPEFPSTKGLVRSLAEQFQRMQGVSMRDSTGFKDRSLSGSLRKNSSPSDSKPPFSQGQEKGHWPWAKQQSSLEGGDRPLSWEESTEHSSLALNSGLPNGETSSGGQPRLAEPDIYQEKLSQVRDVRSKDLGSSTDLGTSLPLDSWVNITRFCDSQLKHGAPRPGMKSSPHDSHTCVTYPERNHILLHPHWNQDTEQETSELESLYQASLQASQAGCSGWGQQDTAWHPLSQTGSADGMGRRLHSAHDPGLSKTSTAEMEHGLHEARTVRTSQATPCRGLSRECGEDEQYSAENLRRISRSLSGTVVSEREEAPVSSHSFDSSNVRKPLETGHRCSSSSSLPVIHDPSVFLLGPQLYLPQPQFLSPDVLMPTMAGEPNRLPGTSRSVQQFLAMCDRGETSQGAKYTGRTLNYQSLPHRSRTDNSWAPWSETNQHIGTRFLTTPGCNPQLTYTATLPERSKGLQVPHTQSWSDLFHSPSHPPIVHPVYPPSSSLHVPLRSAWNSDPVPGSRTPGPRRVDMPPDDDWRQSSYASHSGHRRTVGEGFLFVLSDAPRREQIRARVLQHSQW
Chain of USP46 (P62068 whole entry): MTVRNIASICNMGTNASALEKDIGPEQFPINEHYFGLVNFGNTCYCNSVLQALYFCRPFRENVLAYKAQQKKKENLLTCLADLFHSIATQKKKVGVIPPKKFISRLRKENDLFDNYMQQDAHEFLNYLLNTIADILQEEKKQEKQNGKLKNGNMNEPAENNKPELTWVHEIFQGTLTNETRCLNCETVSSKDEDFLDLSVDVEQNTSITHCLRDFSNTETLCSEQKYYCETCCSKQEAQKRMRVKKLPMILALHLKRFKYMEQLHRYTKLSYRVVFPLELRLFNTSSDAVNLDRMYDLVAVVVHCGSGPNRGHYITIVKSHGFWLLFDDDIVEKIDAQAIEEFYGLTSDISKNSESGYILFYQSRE

SMILES	log2 ratio of Biotin-Ahx-Ub-VS probe labelling (USP42)	log2 ratio of Biotin-Ahx-Ub-VS probe labelling (USP46)	log2 ratio of Biotin-Ahx-Ub-VS probe labelling (USP47)	log2 ratio of Biotin-Ahx-Ub-VS probe labelling (USP48)	log2 ratio of Biotin-Ahx-Ub-VS probe labelling (USP5)	log2 ratio of Biotin-Ahx-Ub-VS probe labelling (USP54)	log2 ratio of Biotin-Ahx-Ub-VS probe labelling (USP7)	log2 ratio of Biotin-Ahx-Ub-VS probe labelling (USP8)	log2 ratio of Biotin-Ahx-Ub-VS probe labelling (USP9X)	log2 ratio of Biotin-Ahx-Ub-VS probe labelling (UniProt O00487)
Cl.O=C(CCl)NCCN1CCc2ccccc21	-0.219	-0.521	0.103	-0.343	-0.362	0.277	-0.711	-0.959	-0.798	-0.255
C[C@H]1CN(C(=O)CCl)CCN1C(=O)c1cnn(C)c1.Cl	0.109	-0.0724	-0.522	-0.436	0.184	-0.0291	-0.353	-0.184	-0.221	-0.129
CCN1C(=O)C2CN(C(=O)CCl)CCN2C1=O (stereo not given)	0.369	-0.0317	0.124	-0.1	0.0692	-0.191	-0.307	0.0104	-0.106	0.00662
O=C(CCl)N(Cc1ccsc1)C1CC1	-0.0609	0.201	-0.631	-1.14 (active)	0.243	0.171	-1.25 (active)	0.0752	-0.139	0.0101
